# ± gives the standard deviation of the averaged measurements. The full ranking holds about 33,000 sequences; the median of “E-score (rank enrichment, -0.5 to 0.5)” is about -0.0075, and the highest 2% start at about 0.23. This excerpt belongs to a sample that is enriched for the highest values.
# Tested on: WT Max(13-93) synthetic (M65Nle)
# Experiment: PBM 8-mer E-score (E-score (rank enrichment, -0.5 to 0.5)); higher = stronger preferential binding
# Protocol: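 Protein binding microarray (universal PBM chip covering all 10-mers in fixed probe flanks) with chemically synthesized human Max(13-93) bHLH-LZ analogs (not full-length Max) bearing noncanonical residues (hArg, Tha, Aib, Nle at 65) and aromatic Cys staples. Read-out per 8-mer (and its reverse complement): E-score (rank-based enrichment, -0.5 to 0.5) and Z-score of median probe intensity.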
row,Sequence,PBM 8-mer E-score
1,CAACTCGG,-0.13 ± 0.11
2,CACGTGCG,0.48552 ± 0.00018
3,AGCCGGAC,-0.207 ± 0.036
4,CCGTGGAG,-0.163 ± 0.06
5,AGACGTCG,-0.117 ± 0.066
6,AACGTGTC,0.189 ± 0.014
7,GATTAAGA,0.182 ± 0.054
8,ACATCGCC,0.0533 ± 0.012
9,ACCTCAAG,0.0864 ± 0.0059
10,ACGCCAAC,-0.125 ± 0.04
11,ATATTATG,0.242 ± 0.0093
12,GCATGATA,0.273 ± 0.01
13,CCGTGATC,-0.0695 ± 0.058
14,CGATCGTC,-0.278 ± 0.042
15,CCATAACC,0.145 ± 0.0043
16,ATTTATTA,0.152 ± 0.031
17,GTAGTACA,0.0953 ± 0.0039
18,CCGTGGCA,-0.0466 ± 0.052
19,AAATTCGG,0.0747 ± 0.038
20,ATATGTGG,0.292 ± 0.015
21,TAAAGTAA,0.05 ± 0.016
22,ACATGGTA,0.277 ± 0.008
23,ACGCCAGT,-0.159 ± 0.098
24,GTACGCAA,-0.00199 ± 0.077
25,AAATGTAC,0.268 ± 0.026

row,Sequence,PBM 8-mer E-score
1,CTAAATTA,0.0753 ± 0.031
2,GCCGATAA,0.032 ± 0.051
3,ACTGTCCC,0.1452 ± 0.001
4,CTCATTAA,0.204 ± 0.07
5,TATGACAA,0.22 ± 0.013
6,TGTACGAA,0.0875 ± 0.095
7,GCACATGA,0.175 ± 0.065
8,GCGACGAC,-0.0631 ± 0.081
9,CAATGGAG,0.0245 ± 0.12
10,CCGTCTAC,0.0424 ± 0.084
11,GTTAATTA,0.13 ± 0.14
12,ATTACTAG,-0.00575 ± 0.14
13,CCATGCAC,0.0862 ± 0.038
14,GACTTCTA,-0.0184 ± 0.13
15,AACATAAG,0.097 ± 0.013
16,CAGCCGGG,-0.216 ± 0.054
17,TACGATAA,0.194 ± 0.094
18,CATTATTC,0.137 ± 0.063
19,ATGTTTAG,0.278 ± 0.063
20,GGTTATTA,0.126 ± 0.0068
21,GGTGTATA,0.108 ± 0.039
22,GCGCTAAC,-0.0628 ± 0.026
23,CATTATTA,0.262 ± 0.0081
24,CCTACAAC,0.126 ± 0.041
25,TCGGCACA,-0.0668 ± 0.093

row,Sequence,PBM 8-mer E-score
1,ACAAAAAA,0.251 ± 0.016
2,AAACAGTC,-0.0664 ± 0.047
3,AGTTTGTA,0.074 ± 0.022
4,CAAGTATA,0.0775 ± 0.011
5,AGGGAGTC,-0.0877 ± 0.012
6,ACATGCGC,0.0958 ± 0.095
7,AGGTGCAT,0.139 ± 0.0098
8,CTTGCCAA,0.0438 ± 0.04
9,ACCCCGCC,0.279 ± 0.035
10,ACATCCGA,-0.16 ± 0.072
11,AACGAGCG,-0.0104 ± 0.028
12,GACGAACA,0.0177 ± 0.055
13,CATATTAC,0.156 ± 0.05
14,CCAACCCC,-0.0495 ± 0.05
15,CCGATCCC,-0.173 ± 0.033
16,CTTTGTTA,0.195 ± 0.042
17,AATCGGAG,-0.0774 ± 0.087
18,ATGATGTA,0.197 ± 0.047
19,CACGTGAC,0.4879 ± 0.0015
20,CATAGGTA,0.00152 ± 0.065
21,CCGACTCA,-0.185 ± 0.0089
22,ATGTCATA,0.1682 ± 0.0013
23,ACATGTCT,0.222 ± 0.1
24,GGGGACAA,-0.00341 ± 0.1
25,CGCCTCGA,-0.0745 ± 0.097

row,Sequence,PBM 8-mer E-score
1,CTTTTTCA,0.144 ± 0.055
2,AATTAAAT,0.253 ± 0.024
3,CAGGTGCG,-0.186 ± 0.068
4,CGAGCTCC,0.00928 ± 0.0055
5,ATATTTAA,0.302 ± 0.021
6,ACCAATCG,0.0164 ± 0.0081
7,CGTGTATC,0.149 ± 0.028
8,GTGATTAA,0.296 ± 0.066
9,AAGATGAA,0.0673 ± 0.0063
10,ACAAGCAA,0.239 ± 0.01
11,AGCCGTCA,-0.0749 ± 0.036
12,ATAACCGA,-0.0219 ± 0.011
13,CCAACCGG,-0.267 ± 0.0078
14,CATGATAA,0.296 ± 0.039
15,AGACAGCG,-0.103 ± 0.063
16,ATTTACCG,0.17 ± 0.0023
17,CCCGCCCA,0.183 ± 0.043
18,ATCCCTCC,0.0287 ± 0.088
19,AAATGATA,0.197 ± 0.029
20,AATGCATT,0.345 ± 0.024
21,AGGAGCAT,0.00459 ± 0.16
22,CAGAGTGC,-0.201 ± 0.058
23,ATTGCTTA,0.0363 ± 0.041
24,GTTACATA,0.113 ± 0.0025
25,AATAATAG,0.14 ± 0.12

row,Sequence,PBM 8-mer E-score
1,CCAATTCG,0.00099 ± 0.067
2,GATGACAC,0.0335 ± 0.0041
3,CTTGAAAA,0.0938 ± 0.0069
4,CCTCAAAA,0.192 ± 0.0034
5,AACACGTA,0.189 ± 0.04
6,GACCAGCC,-0.205 ± 0.093
7,CATTGTAA,0.134 ± 0.067
8,AACACGCG,0.3 ± 0.08
9,ACAGTATC,0.235 ± 0.0095
10,GACATGTC,0.163 ± 0.042
11,GCGGTGAC,-0.146 ± 0.14
12,ATGCATGC,0.203 ± 0.04
13,GGGGGCTA,-0.0501 ± 0.18
14,AGCACAAT,0.0982 ± 0.029
15,ATAAATAA,0.157 ± 0.031
16,AATGCATC,0.163 ± 0.044
17,CCTAACAA,0.11 ± 0.026
18,GGCGACTA,-0.0354 ± 0.12
19,AGTCACAG,-0.117 ± 0.061
20,CCATCCAC,0.155 ± 0.16
21,ACACACGC,0.208 ± 0.02
22,CCGGCAAC,-0.301 ± 0.024
23,ATTTAAAG,0.0962 ± 0.044
24,ATAGCGGC,-0.135 ± 0.21
25,CCTGTGAA,-0.00915 ± 0.077

row,Sequence,PBM 8-mer E-score
1,CTTAAGTC,0.0284 ± 0.017
2,AACGTGCA,0.283 ± 0.044
3,CATGTGCC,0.327 ± 0.011
4,ACTACAGT,0.0566 ± 0.059
5,CAAGAACA,0.0399 ± 0.038
6,AAGACACC,-0.137 ± 0.085
7,ACATGTAC,0.29 ± 0.009
8,GACACAAA,0.24 ± 0.048
9,GCATAACA,0.27 ± 0.04
10,ACGCGTGG,0.212 ± 0.03
11,CAGTATCG,-0.0719 ± 0.0012
12,AAACGCGT,0.0714 ± 0.1
13,ACCACGGA,-0.207 ± 0.0078
14,CCGCGTGA,0.172 ± 0.0086
15,AATGGTTA,0.147 ± 0.038
16,AATGCTTA,0.194 ± 0.036
17,CCCACGCC,-0.00325 ± 0.11
18,GCTAAACC,-0.212 ± 0.15
19,ATTGTAGA,0.302 ± 0.0094
20,TTGCTAAA,-0.0675 ± 0.037
21,CCCGGAGC,-0.218 ± 0.06
22,CGACCTTA,-0.135 ± 0.088
23,AAGTCCGG,-0.0703 ± 0.083
24,CCCACGCG,0.31 ± 0.011
25,ATTAAACG,0.255 ± 0.023

row,Sequence,PBM 8-mer E-score
1,ACTAGTAA,0.256 ± 0.1
2,CTGGACAA,-0.0424 ± 0.18
3,CTACCTAA,0.0741 ± 0.11
4,CTGCATTA,0.0253 ± 0.0015
5,AAGTGTCG,0.0847 ± 0.052
6,ACACACGA,0.252 ± 0.021
7,ATTAACAC,0.247 ± 0.019
8,ATTGTCTA,0.26 ± 0.005
9,TCTTACCA,-0.0372 ± 0.041
10,CAACATAC,0.112 ± 0.046
11,ACGTTTAG,0.0123 ± 0.031
12,AGAGTACG,-0.124 ± 0.0062
13,CATTAATA,0.119 ± 0.11
14,TCCGGACA,-0.0731 ± 0.033
15,ATCATATA,0.204 ± 0.012
16,CACATCCG,-0.176 ± 0.045
17,GACAACAC,0.025 ± 0.0086
18,AACGCATG,0.305 ± 0.042
19,CATAATTA,0.236 ± 0.025
20,CGGGGTCC,-0.276 ± 0.066
21,ACGCATGA,0.127 ± 0.021
22,TGAGATAA,0.116 ± 0.07
23,TATAATCA,0.257 ± 0.014
24,AACCCAAG,0.00894 ± 0.087
25,ATCATTGC,0.0872 ± 0.064

row,Sequence,PBM 8-mer E-score
1,CTATAAGA,0.00621 ± 0.13
2,CACGAGTA,0.237 ± 0.0057
3,CAAGATAA,0.256 ± 0.014
4,CGTAACAA,0.136 ± 0.087
5,CTATATCC,0.135 ± 0.012
6,GCTTAGGA,-0.105 ± 0.036
7,CCTACTGC,-0.0303 ± 0.015
8,GGACGCGA,-0.0617 ± 0.22
9,AGCCGCTA,-0.263 ± 0.022
10,TACATCTA,0.0666 ± 0.053
11,GTCATAAA,0.282 ± 0.021
12,ACAACACC,0.158 ± 0.0054
13,AACGTGCG,0.188 ± 0.037
14,CATAAAAC,0.0726 ± 0.027
15,GATAACCA,0.24 ± 0.037
16,CCATGCTC,0.084 ± 0.019
17,CCACGTGG,0.4957 ± 0.00063
18,ACATCTCA,0.146 ± 0.089
19,TTGGACAA,0.137 ± 0.038
20,CCCCTTAG,-0.25 ± 0.047
21,GAATATAA,0.179 ± 0.022
22,AACATAAA,0.225 ± 0.066
23,AACGTAAA,0.198 ± 0.065
24,GCGTGCCA,-0.0642 ± 0.045
25,ACATTTCT,0.152 ± 0.0081

row,Sequence,PBM 8-mer E-score
1,ATAATCAT,0.285 ± 0.0003
2,CCATGCGC,0.153 ± 0.069
3,ACATATGT,0.265 ± 0.11
4,ACATGCAA,0.185 ± 0.073
5,ACGCACAT,0.267 ± 0.02
6,AATAATGC,0.245 ± 0.095
7,CGGGCGAA,-0.0278 ± 0.057
8,CATGTGGC,0.3003 ± 0.0019
9,CTAATATA,0.203 ± 0.012
10,CGTGTAAC,0.276 ± 0.013
11,AAATATAT,0.248 ± 0.032
12,CCACATGA,0.24 ± 0.057
13,AGTGGCAT,0.077 ± 0.041
14,AAGCATGA,0.152 ± 0.064
15,GATACAAA,0.0639 ± 0.0017
16,ACAATGAG,0.137 ± 0.029
17,GCGCTCAC,-0.00351 ± 0.038
18,ACACACAT,0.208 ± 0.024
19,ACACATAT,0.202 ± 0.041

# — the supplement of paper PMC12636033
